# This is one part of a sample in which hits are shown more often than they occur.
# nsP2pro primary: Primary qHTS for inhibitors of NSP2Pro chikungunya virus (CHIKV) | FRET peptide cleavage, nsP2pro, fluorescence 1 h | Potency, µM (top dose mostly 24.9 µM), most hits filed as inhibitors | 31,000 compounds, 1.1% hits; further: nearly all actives have a fitted effect of over 60% in size
#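 Recombinant nsP2pro (150 nM) was preincubated with compound 15 min at room temperature in 10 mM Tris-HCl pH 8.0, 0.01% Tween 20. Peptide 2 FRET substrate (2.5 uM) was then added and fluorescence read after 1 h. Seven-point series, up to 25 uM.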
# nsP2 cell sec: Secondary cell base assay for inhibitors of NSP2Pro Chikungunya virus (CHIKV) | Potency, µM (top dose mostly 51.1 µM), actives largely listed as inhibitors | shares compounds with nsP2pro primary | 450 compounds, 10% hits | cell-based CHIKV nsP2 protease reporter assay; further: nearly all actives have a fitted effect of over 70% in size
# NSP2 full ctr: Selectivity profile for inhibitors of NSP2Pro chikungunya virus (CHIKV): Full length NSP2 enzyme counterscreen (CHIKV-NSP2); shares compounds with nsP2pro primary; Full-length CHIKV NSP2 protease enzymatic counterscreen; Potency, µM (top dose mostly 50.7 µM), most hits filed as inhibitors; 410 compounds, 39% hits; AID 1964101, 2024; further: nearly all actives have a fitted effect of over 65% in size
# Furin counterscr: Selectivity profile for inhibitors of NSP2Pro chikungunya virus (CHIKV): Human furin counterscreen; Recombinant human furin enzymatic counterscreen, fluorogenic substrate; 410 compounds, 6% hits; shares compounds with nsP2pro primary; Potency, µM (titrated, usually from 50.6 µM), most hits filed as inhibitors
# NS23 peptide cs: Selectivity profile for inhibitors of NSP2Pro chikungunya virus (CHIKV): Endogenous NS2/3 peptide Counterscreen | shares compounds with nsP2pro primary | AID 1964103, 2024 | 410 compounds, 34% hits | Potency, µM (series often up to 51 µM), most hits filed as inhibitors | Purified CHIKV nsP2 protease, endogenous NS2/3 peptide cleavage; further: nearly all actives have a fitted effect of over 55% in size
# Papain counter: Selectivity profile for inhibitors of NSP2Pro chikungunya virus (CHIKV): Papain Counterscreen. shares compounds with nsP2pro primary. purified papain protease activity, enzymatic inhibition. Potency, µM (top dose mostly 51 µM), hits mostly inhibitors. 410 compounds, 5% hits
# Target sequence (P00784 whole entry, looked up): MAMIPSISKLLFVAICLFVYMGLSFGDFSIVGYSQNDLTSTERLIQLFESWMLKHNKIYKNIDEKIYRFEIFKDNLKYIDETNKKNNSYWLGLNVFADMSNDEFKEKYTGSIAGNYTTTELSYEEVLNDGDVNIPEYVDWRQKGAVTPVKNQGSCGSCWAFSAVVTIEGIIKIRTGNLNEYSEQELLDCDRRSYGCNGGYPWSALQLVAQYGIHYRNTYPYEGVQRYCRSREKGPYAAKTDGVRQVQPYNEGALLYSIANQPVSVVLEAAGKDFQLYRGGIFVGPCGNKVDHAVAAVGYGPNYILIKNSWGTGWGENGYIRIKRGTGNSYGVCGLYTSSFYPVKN
# nsP2pro conf qHTS: Confirmatory qHTS for inhibitors of NSP2Pro chikungunya virus (CHIKV) | shares compounds with nsP2pro primary | 410 compounds, 43% hits | AID 1964105, 2024 | CHIKV nsP2 protease enzymatic activity, qHTS | Potency, µM (series often up to 25.5 µM), hits mostly inhibitors; further: nearly all actives have a fitted effect of over 75% in size
# HCV NS3 4A cs: Selectivity profile for inhibitors of NSP2Pro chikungunya virus (CHIKV): NS34A-HCV Counterscreen; shares compounds with nsP2pro primary; 410 compounds, 20% hits; Potency, µM (doses to about 50.9 µM), hits mostly inhibitors; HCV NS3/4A protease biochemical counterscreen; further: nearly all actives have a fitted effect of over 55% in size
# Numbers stand for hits; n = inactive; u = inconclusive. The call rests on the fitted dose curve.
SMILES,nsP2pro primary,others
CC(c1cccs1)N(C)Cc1ccc(C(F)(F)F)cc1 (stereo unspecified),n,
Nc1cccc(OCCn2c(CCNC(=O)C3CCCCC3)nc3ccccc32)c1,n,
C[S+](=O)([O-])N1CC2(Cc3ccccc3N(C(=O)Cc3ccc(F)cc3)C2)C1,n,
COc1ccc(CN2CCn3c(nnc3C3CCCNC3)C2)cc1 (stereo unspecified),n,
c1nc(N2CCC(N3CCCC3)CC2)c2cc(-c3ccc4c(c3)OCO4)ccc2n1,n,
CC12CC34CC(O)C5C(CO)(CO)CC(=O)CC5(C)C3CC1C2C4 (stereo unspecified),n,
CC(C)(O)C1CC=C(C(=O)OC[C@H]2O[C@@H](Oc3cc(C(=O)O)cc(O)c3O)[C@H](O)[C@@H](O)[C@@H]2O)CC1 (stereo partly specified),n,
CC(=O)N1CCC(OCCOc2ccccc2)CC1,n,
Cc1ccc(-c2csc3ncnc(Sc4nnnn4C)c23)cc1,n,
CCCCC1CCC(C(=O)Nc2ccc(S(=O)(=O)Nc3cc(C)on3)cc2)CC1 (stereo unspecified),n,
CCOc1ccc(NC(=O)c2cnc(N3CCCCC3)c3ccccc23)cc1,n,
CC(O)c1ccc(-c2ccc3ncnc(NCc4nccs4)c3c2)o1 (stereo unspecified),10µM,nsP2 cell sec=u;NSP2 full ctr=12µM;Furin counterscr=n;NS23 peptide cs=23µM;Papain counter=n;nsP2pro conf qHTS=n;HCV NS3 4A cs=12µM
CCOC(=O)c1cnc2ccc(OCC)cc2c1N1CCN(c2ccccc2F)CC1,n,
C=CCC/C=C/C#CCCCCCCCC[C@H]1C(=O)O[C@H](C)[C@@H]1O,u,nsP2 cell sec=u;NSP2 full ctr=u;Furin counterscr=n;NS23 peptide cs=n;Papain counter=u;nsP2pro conf qHTS=u;HCV NS3 4A cs=n
COc1ccc(CN2C(=O)c3ccccc3NC2c2ccc(OC)c(COc3c(C)cc(NC(C)=O)cc3C)c2)cc1 (stereo unspecified),n,
O=C(O)C1CCC(C(=O)Nc2ccc([S+](=O)([O-])Nc3nccs3)cc2)CC1 (stereo unspecified),n,
CC(=O)OC[C@H]1O[C@@H](n2cnc(N)nc2=O)[C@H](OC(C)=O)[C@@H]1OC(C)=O,n,
O=C1CC2CCN([S+](=O)([O-])c3cccs3)CC2CCN1 (stereo unspecified),n,
O=C(COc1ccccc1[N+](=O)[O-])N1CCN(CCc2ccncc2)CC1,u,nsP2 cell sec=n
COc1ccccc1N1CCN(C(c2ccc(Cl)cc2)c2nnc(-c3cccc(F)c3)o2)CC1 (stereo unspecified),n,
Cc1cc(C)n2ncc(C(=O)Nc3ccc(C(C)(C)C)cc3)c2n1,n,
NC(=O)c1ccc[n+]([C@@H]2O[C@H](COP(=O)([O-])O)[C@@H](O)[C@H]2O)c1,n,
Cc1nc(-c2ccccc2Br)cc([C@H]2CN3CC[C@H]2C[C@@H]3CNC(=O)NC2CCCCC2)n1,5µM,nsP2 cell sec=n;NSP2 full ctr=u;Furin counterscr=u;NS23 peptide cs=16µM;Papain counter=n;nsP2pro conf qHTS=8µM;HCV NS3 4A cs=13µM
Cc1nn(C)c2c1C(c1ccccc1F)=NCC(=O)N2C,n,
COc1ccccc1NC(=O)C1=C(C)Nc2nc(SCc3ccccc3Cl)nn2C1c1ccncc1 (stereo unspecified),n,
SMILES,nsP2pro primary,others
C=CCN1CCN(C(=O)[C@@H]2Cc3c[nH]c4cccc(c34)[C@H](CC(C)C)N2)CC1,n,
O=C(O)c1ccc(-c2ccc3ncnc(NCCc4cnc[nH]4)c3c2)o1,n,
Nc1cc(-c2ccncc2)c[nH]c1=O,3.5µM,nsP2 cell sec=n;NSP2 full ctr=u;Furin counterscr=n;NS23 peptide cs=u;Papain counter=n;nsP2pro conf qHTS=u;HCV NS3 4A cs=n
NC1CCCCN(Cc2ccc(Cl)c(F)c2)C1 (stereo unspecified),n,
CC(C)N1C(=O)C2(CCCC2)C1C(=O)N1CCc2ccccc21 (stereo unspecified),n,
CN(C)C(=S)SC(=S)N(C)C,8.8µM,nsP2 cell sec=n;NSP2 full ctr=29µM;Furin counterscr=n;NS23 peptide cs=n;Papain counter=n;nsP2pro conf qHTS=7.1µM;HCV NS3 4A cs=u
Cc1ccc2nc3sc(C(=O)NC4CCCC4)cc3cc2c1,n,
O=C(c1ccc(C(F)(F)F)cc1)N1CCC2(CC1)CNc1ccccc1[S+](=O)([O-])N2,n,
COc1ccc(N2CCN(C(=O)c3cc4ccc5cccnc5c4[nH]3)CC2)cc1,n,
COc1ccc2c(c1)[nH]c1c(C)nccc12,n,
Cc1cc2ncc(C(=O)NCc3ccccc3Cl)cn2n1,n,
CCC(CC)c1cc([C@H]2CN3CC[C@H]2C[C@@H]3CNC2CCN(C)CC2)nc(-c2ccncc2)n1,n,
Cc1ccc(CNc2ncnc3ccc(-c4ccc(CO)o4)cc23)o1,u,nsP2 cell sec=n;NSP2 full ctr=n;Furin counterscr=n;NS23 peptide cs=n;Papain counter=n;nsP2pro conf qHTS=n;HCV NS3 4A cs=n
CN(C)C(=S)SSC(=S)N(C)C,2.8µM,nsP2 cell sec=25µM;NSP2 full ctr=9.2µM;Furin counterscr=n;NS23 peptide cs=9.2µM;Papain counter=n;nsP2pro conf qHTS=1.6µM;HCV NS3 4A cs=n
COc1ccc(-c2cc([C@H]3CN4CC[C@H]3C[C@@H]4COC(=O)NC3CCCCC3)nc(C)n2)cc1,n,
CCOc1cc(C)c(CN2CCCC(O)(CN(C)C)C2)cc1C(C)C (stereo unspecified),n,
